# Values joined by “and” are separate entries in the source; they are usually repeats but may differ in a detail not shown here. Identical values can stand only once. Records with an inconclusive call do not appear. A call without a number means that no potency is given here. Some compounds were tested as several samples or in several runs, with calls that do not always agree. Active and inactive are the calls of the source. Unless noted, the call rests on the fitted dose curve; in most records, active means well fitted curve in the direction sought with a large enough effect in the repeat runs; inconclusive means weak or mixed curves; inactive means no such curve, though single readings can be large; an effect the other way counts as inactive or inconclusive.
# Key:
# [1] = qHTS assay to identify small molecule agonists of the hypoxia (HIF-1) signaling pathway - cell viability counter screen (AID 1224844; calls by dose curve; further: nearly all actives have a fitted effect of over 50% in size; further: potency means the concentration at half of the fitted maximal effect)
# In short: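 Tox21 10K compounds were added to HRE-bla ME-180 cells (0.5% dialyzed FBS) and incubated 17 hrs at 37C; ATP-based CellTiter-Glo luminescence then reported cell viability in the same wells.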
# [2] = qHTS RealTime-Glo MT Cell Viability Assay in HepG2 cells - 24 hour (AID 1224867); further: nearly all actives have a fitted effect of over 50% in size
# In short: (§1)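 Compound treatment began 5 h after plating HepG2 cells (600/well) with NanoLuc luciferase and prosubstrate. Plates stayed at 37 C for 40 h; luminescence was captured at six time points, 0 h through 40 h.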
# [3] = qHTS RealTime-Glo MT Cell Viability Assay in HEK293 cells - 32 hour (AID 1224868); further: nearly all actives have a fitted effect of over 50% in size; further: potency means the concentration at half of the fitted maximal effect
# In short: (§2)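 Quantitative high-throughput screen of the Tox21 10K library in HEK293: cells and RealTime-Glo reagents plated together, compound added at 5 h, luminescence monitored through 40 h at 37 C.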
# [4] = A CellTox Green Cytotoxicity Assay to monitor cytotoxicity in HEK293 cells - 0 hour (AID 1224869); further: nearly all actives have a fitted effect of over 50% in size
# In short: (§3)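 Cytotoxicity was tracked continuously in HEK293 cells by a DNA-binding dye excluded from viable cells. Compounds were transferred in DMSO 5 h after seeding; fluorescence was recorded at intervals up to 40 h.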
# [5] = qHTS RealTime-Glo MT Cell Viability Assay in HepG2 cells - 40 hour (AID 1224870); further: nearly all actives have a fitted effect of over 50% in size
# In short: (§4)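 Real-time viability: cells seeded at 600 per well together with NanoLuc and cell-permeant prosubstrate, compounds added after 5 h incubation. Luminescence tracked at 0, 8, 16, 24, 32 and 40 h of exposure.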
# [6] = A CellTox Green Cytotoxicity Assay to monitor cytotoxicity in HEK293 cells - 40 hour (AID 1224871); further: nearly all actives have a fitted effect of over 45% in size; further: potency means the concentration at half of the fitted maximal effect
# In short: as §3
# [7] = qHTS RealTime-Glo MT Cell Viability Assay in HEK293 cells - 16 hour (AID 1224872); further: nearly all actives have a fitted effect of over 50% in size; further: potency means the concentration at half of the fitted maximal effect
# In short: as §2
# [8] = qHTS RealTime-Glo MT Cell Viability Assay in HepG2 cells - 8 hour (AID 1224873); further: nearly all actives have a fitted effect of over 55% in size
# In short: as §4
# [9] = A CellTox Green Cytotoxicity Assay to monitor cytotoxicity in HEK293 cells - 24 hour (AID 1224875); further: nearly all actives have a fitted effect of over 45% in size
# In short: as §3
# [10] = A CellTox Green Cytotoxicity Assay to monitor cytotoxicity in HepG2 cells - 16 hour (AID 1224876); further: nearly all actives have a fitted effect of over 45% in size; further: potency means the concentration at half of the fitted maximal effect
# In short: (§5)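 Real-time, homogeneous cytotoxicity readout: dead-cell DNA staining by CellTox Green in HepG2 monolayers, fluorescence measured at timed intervals up to 40 h of continuous compound exposure.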
# [11] = qHTS RealTime-Glo MT Cell Viability Assay in HepG2 cells - 32 hour (AID 1224877); further: nearly all actives have a fitted effect of over 55% in size; further: potency means the concentration at half of the fitted maximal effect
# In short: as §1
# [12] = A CellTox Green Cytotoxicity Assay to monitor cytotoxicity in HepG2 cells - 24 hour (AID 1224878); further: nearly all actives have a fitted effect of over 45% in size; further: potency means the concentration at half of the fitted maximal effect
# In short: as §5
# [13] = A CellTox Green Cytotoxicity Assay to monitor cytotoxicity in HepG2 cells - 40 hour (AID 1224879); further: nearly all actives have a fitted effect of over 40% in size; further: potency means the concentration at half of the fitted maximal effect
# In short: as §5
# [14] = qHTS assay to identify small molecule agonists of H2AX (AID 1224845; active means well fitted activation curve with a large enough effect in the signal ratio in the repeat runs, not every such curve was filed as active; the % refers to the signal ratio)
# In short: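 Phospho-H2AX Ser139 measured by HTRF (ex 320 nm; em 665 and 620 nm) after 24 hr antibody incubation. Compounds, 15 concentrations, 0.76% DMSO, were applied to CHO-K1 cells for 3hr at 37C before lysis.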
# [15] = qHTS assay to identify small molecule agonists of H2AX - cell viability counter screen (AID 1224847; calls by dose curve;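 further: wild-type CHO-K1 cells; top concentration of the series differs between compounds; nearly all actives have a fitted effect of over 30% in size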)
# In short: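 Counter-screen for viability: CellTiter-Glo ATP luminescence read after 3 h compound treatment (15-point titration, 0.76% DMSO final) of CHO-K1 cells at 37C, with 30 min room-temperature reagent incubation.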
# [16] = qHTS RealTime-Glo MT Cell Viability Assay in HEK293 cells - 0 hour (AID 1224880)
# In short: (§6)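 Nonlytic bioluminescent viability monitoring. HEK293 at 600 cells/well with reagent; 5 h settle; compound transfer by pintool; plates held at 37 C and read at set time points.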
# [17] = qHTS assay to identify small molecule agonists of the hypoxia (HIF-1) signaling pathway (AID 1224846; active means well fitted activation curve with a large enough effect in the signal ratio in the repeat runs, not every such curve was filed as active; the % refers to the signal ratio)
# In short: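 Steps: seed ME-180 HRE-bla cells (2,000/well, 0.5% dialyzed FBS); incubate 5 hrs at 37C; pin-transfer compounds or DMSO; incubate 17 hrs; add LiveBLAzer B/G substrate CCF4-AM; measure reporter activation by FRET.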
# [18] = qHTS assay to identify small molecule antagonists of the estrogen related receptor (ERR) signaling pathway from Tox21 library (AID 1224848); further: nearly all actives have a fitted effect of over 50% in size; further: potency means the concentration at half of the fitted maximal effect
# In short: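 Reading was by luminescence 30 min after ONE-Glo addition. Before that, ERR cells at 2,000 per well had rested 6 h at 37 C/5% CO2 and then received pin-tooled compounds in DMSO for 18 h at 37 C.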
# [19] = qHTS assay to identify small molecule agonists of the estrogen related receptor (ERR) signaling pathway from Tox21 library (AID 1224849; calls by dose curve; further: nearly all actives have a fitted effect of over 15% in size); settings: ERR reporter cell line, ONE-Glo luciferase, 18 h
# In short: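 Agonist signal is luciferase luminescence from an ERR reporter cell line treated 18 h at 37 C with DMSO-dissolved compounds, read 30 min after ONE-Glo addition at room temperature.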
# [20] = qHTS RealTime-Glo MT Cell Viability Assay in HEK293 cells - 40 hour (AID 1224874); settings: RealTime-Glo luminescence; max response: stronger effect = lower value; further: nearly all actives have a fitted effect of over 50% in size; further: potency means the concentration at half of the fitted maximal effect
# In short: as §6
compound,measurement,setting,value
O=c1c(O)c(-c2ccc(O)c(O)c2)oc2cc(O)cc(O)c12,Potency,[1],inactive
same,Potency,[2],inactive
same,Potency,[3],inactive
same,Potency,[4],inactive
same,Potency,[5],inactive
same,Potency,[6],inactive
same,Potency,[7],inactive
same,Potency,[8],inactive
same,Potency,[9],inactive
same,Potency,[10],inactive
same,Potency,[11],inactive
same,Potency,[12],inactive
same,Potency,[13],inactive
C=C(CC(=O)O)C(=O)O,Potency,[1],inactive
same,Potency,[14],inactive
same,Potency,[15],inactive
same,Potency,[2],inactive
same,Potency,[3],inactive
same,Potency,[4],inactive
same,Potency,[5],inactive
same,Potency,[6],inactive
same,Potency,[7],inactive
same,Potency,[8],inactive
same,Potency,[9],inactive
same,Potency,[10],inactive
same,Potency,[11],inactive
same,Potency,[12],inactive
same,Potency,[13],inactive
same,Potency,[16],inactive
C[Si](C)(C)N[Si](C)(C)C,Potency,[1],inactive
same,Potency,[14],inactive
same,outcome,[17],inactive
same,Potency,[15],inactive
same,Potency,[2],inactive
same,Potency,[3],inactive
same,Potency,[4],inactive
same,Potency,[5],inactive
same,Potency,[6],inactive
same,Potency,[7],inactive
same,Potency,[8],inactive
same,Potency,[9],inactive
same,Potency,[10],inactive
same,Potency,[11],inactive
same,Potency,[12],inactive
same,Potency,[13],inactive
same,Potency,[16],inactive
COc1c(Cl)ccc(Cl)c1C(=O)O,Potency,[1],inactive
same,Potency,[14],inactive
same,outcome,[17],inactive
same,Potency,[15],inactive
same,Potency,[2],inactive
same,Potency,[3],inactive
same,Potency,[4],inactive
same,Potency,[5],inactive
same,Potency,[6],inactive
same,Potency,[7],inactive
same,Potency,[8],inactive
same,Potency,[9],inactive
same,Potency,[10],inactive
same,Potency,[11],inactive
same,Potency,[12],inactive
same,Potency,[13],inactive
same,Potency,[16],inactive
CCCCCNCCCCC,Potency,[1],inactive
same,Potency,[14],inactive
same,outcome,[17],inactive
same,Potency,[15],inactive
same,Potency,[2],inactive
same,Potency,[3],inactive
same,Potency,[4],inactive
same,Potency,[5],inactive
same,Potency,[6],inactive
same,Potency,[7],inactive
same,Potency,[8],inactive
same,Potency,[9],inactive
same,Potency,[10],inactive
same,Potency,[11],inactive
same,Potency,[12],inactive
same,Potency,[13],inactive
same,Potency,[16],inactive
O=C(c1ccccc1)c1ccc(O)c(O)c1O,outcome,[17],inactive
same,Potency,[15],inactive
same,Potency,[18],inactive
same,"activity change, positive = activation",[19]; at 92.4 µM (top of the series),-7.85% (inactive) and -0.637% (inactive)
same,Potency,[2],inactive
same,Potency,[3],inactive
same,Potency,[4],inactive
same,Potency,[5],inactive
same,Potency,[6],inactive
same,Potency,[7],inactive
same,Potency,[8],inactive
same,max response,[20],-18.4% (inactive)
same,Potency,[9],inactive
same,Potency,[10],inactive
same,Potency,[11],inactive
same,Potency,[12],inactive
same,Potency,[13],inactive
same,Potency,[16],inactive
COc1ccc(N)c(OC)c1,Potency,[1],inactive
same,outcome,[17],inactive
same,Potency,[15],inactive
same,Potency,[2],inactive
same,Potency,[3],inactive
same,Potency,[4],inactive
same,Potency,[5],inactive
same,Potency,[6],inactive
same,Potency,[7],inactive
same,Potency,[8],inactive
same,max response,[20],-8.13% (inactive) and -8.26% (inactive)
same,Potency,[9],inactive
same,Potency,[10],inactive
same,Potency,[11],inactive
same,Potency,[12],inactive
same,Potency,[13],inactive
same,Potency,[16],inactive
Cc1ncc(CO)c(CO)c1O,Potency,[1],inactive
same,Potency,[14],inactive
same,Potency,[15],inactive
same,Potency,[2],inactive
same,Potency,[3],inactive
same,Potency,[4],inactive
same,Potency,[5],inactive
same,Potency,[6],inactive
same,Potency,[7],inactive
same,Potency,[8],inactive
same,max response,[20],6.27% (inactive) and -1.31% (inactive) and 5.41% (inactive)
same,Potency,[9],inactive
same,Potency,[10],inactive
same,Potency,[11],inactive
same,Potency,[12],inactive
same,Potency,[13],inactive
same,Potency,[16],inactive
CC(CN1c2ccccc2Sc2ccccc21)N(C)C (stereo unspecified),Potency,[1],39.3 µM (active)
same,Potency,[14],inactive
same,Potency,[18],61.8 µM (active) and 68.6 µM (active) and inactive
same,"activity change, positive = activation",[19]; at 42.5 µM (top of the series),-5.06% (inactive)
same,"activity change, positive = activation",[19]; at 92.4 µM (top of the series),-81.8% (inactive) and -69.4% (inactive)
same,Potency,[3],39.3 µM (active) and 43.6 µM (active) and 6.01 µM (active)
same,Potency,[4],inactive
same,Potency,[5],inactive
same,Potency,[6],54.9 µM (active) and inactive
same,Potency,[7],39.3 µM (active) and 30.9 µM (active)
same,Potency,[8],inactive
same,Potency,[20],39.3 µM (active) and 43.6 µM (active) and 6.01 µM (active)
same,Potency,[10],inactive and 43.6 µM (active)
same,Potency,[11],inactive and 49 µM (active)
same,Potency,[12],49 µM (active) and 23.9 µM (active)
same,Potency,[13],55.5 µM (active) and 49 µM (active) and 23.9 µM (active)
same,Potency,[16],inactive
Clc1cccc(Cl)c1NC1=NCCN1,Potency,[1],inactive
same,Potency,[14],inactive
same,Potency,[15],inactive
same,Potency,[2],inactive
same,Potency,[3],inactive
same,Potency,[4],inactive
same,Potency,[5],inactive
same,Potency,[6],inactive
same,Potency,[7],inactive
same,Potency,[8],inactive
same,max response,[20],1.29% (inactive) and 0.883% (inactive)
same,Potency,[9],inactive
same,Potency,[10],inactive
same,Potency,[11],inactive
same,Potency,[12],inactive
same,Potency,[13],inactive
same,Potency,[16],inactive

# Source: PubChem BioAssay (Tox21)
